# Results filed as inconclusive are left out. Entries that show only a call come without a potency. Values without a mark were called inactive. Activity calls are given as the source filed them. The call rests on the fitted dose curve; in most records, active means well fitted curve in the direction sought with a large enough effect; inconclusive means small, poorly fitted or top-dose-only effect, or another doubt; inactive means no such curve, though single readings can be large; an effect the other way counts as inactive or inconclusive.
# Columns and labels:
# Es-2 = assay: Primary qHTS to identify gynecologic anti-cancer compounds using libraries of approved drugs and bioactive compounds (AID 1345084); details: Gynecologic cancer cell panel viability, ATPlite luminescence, 48 h; series mostly up to 57.5 µM; further: nearly all actives have a fitted effect of over 55% in size
# How it was run: (§1)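 ATP-based viability (ATPlite), 1,000 cells/well, 16 h pre-incubation, 48 h compound at 37 C, 5% CO2, 15 min RT before read.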
# HeLa = assay: as above; details: Gynecologic cancer cell panel viability, ATPlite luminescence, 48 h; series mostly up to 57.5 µM
# How it was run: as §1
# Hek293T = assay: as above; details: Gynecologic cancer cell panel viability, ATPlite luminescence, 48 h, control line for the selectivity index; series mostly up to 57.5 µM
# How it was run: as §1
# JEG-3 = assay: as above; details: Gynecologic cancer cell panel viability, ATPlite luminescence, 48 h; series mostly up to 57.5 µM
# How it was run: as §1
# OV90 = assay: as above; details: Gynecologic cancer cell panel viability, ATPlite luminescence, 48 h; series mostly up to 57.5 µM
# How it was run: as §1
# PA-1 = assay: as above; details: Gynecologic cancer cell panel viability, ATPlite luminescence, 48 h; series mostly up to 57.5 µM
# How it was run: as §1
# SKOV3 = assay: as above; details: Gynecologic cancer cell panel viability, ATPlite luminescence, 48 h; series mostly up to 57.5 µM
# How it was run: as §1
# Tov-21-G = assay: as above; details: Gynecologic cancer cell panel viability, ATPlite luminescence, 48 h; series mostly up to 57.5 µM
# How it was run: as §1
# Tov112D = assay: as above; details: Gynecologic cancer cell panel viability, ATPlite luminescence, 48 h; series mostly up to 57.5 µM
# How it was run: as §1
# [1] = Drug repurposing screens with cells derived from glioblastoma tumor samples (AID 1345199); details: GBM patient neurospheres viability, ATP luminescence, 48 h; further: nearly all actives have a fitted effect of over 40% in size; further: potency means the concentration at half of the fitted maximal effect
# How it was run: (§2)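 Primary testing used CD133+ neurospheres from four GBM patients, seven concentrations, 48 h exposure and ATP-based viability; confirmation added three slower-growing patient lines.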
# astro = assay: as above; details: viability, ATP luminescence, 48 h; series mostly up to 45.9 µM
# How it was run: as §2
# [2] = at 45.9 µM (top of the series), tumour line B
# [3] = at 45.9 µM (top of the series), tumour line D
# [4] = at 46 µM (top of the series), tumour line A
# [5] = at 46.1 µM (top of the series), tumour line C
Structure (SMILES),Potency (Es-2),Potency (HeLa),Potency (Hek293T),Potency (JEG-3),Potency (OV90),Potency (PA-1),Potency (SKOV3),Potency (Tov-21-G),Potency (Tov112D),"activity, negative = cell killing [1, 2]","activity, negative = cell killing [1, 3]","activity, negative = cell killing [1, 4]","activity, negative = cell killing [1, 5]",Potency (astro),Potency ([1]; tumour line A),Potency ([1]; tumour line D),"activity, negative = cell killing ([1]; at 20 µM (top of the series), tumour line C)","activity, negative = cell killing ([1]; at 21.2 µM (top of the series), tumour line B)","activity, negative = cell killing ([1]; at 21.2 µM (top of the series), tumour line D)","activity, negative = cell killing ([1]; at 21.3 µM (top of the series), tumour line A)"
C[C@@H]1CN(c2c(F)c(N)c3c(=O)c(C(=O)O)cn(C4CC4)c3c2F)C[C@H](C)N1,inactive,inactive,inactive,inactive,inactive,inactive,inactive,inactive,inactive,-1.03%,-17%,-8%,-3.77%,inactive,,,,,,
CCCN[C@H]1CCc2nc(N)sc2C1,inactive,inactive,inactive,inactive,inactive,inactive,inactive,inactive,inactive,3.81%,9.12%,-26.8%,-13%,,,,,,,
C#CCN[C@@H]1CCc2ccccc21,inactive,inactive,inactive,inactive,inactive,inactive,inactive,inactive,inactive,-8.4%,-8%,-26%,-23.8%,,,,,,,
CC1=CC(=O)c2ccccc2C1=O,inactive,inactive,inactive,inactive,inactive,inactive,inactive,inactive,inactive,,,,-17.3%,,35.5 µM (active),22.4 µM (active),,,,
CN1CCN(c2c(F)cc3c(=O)c(C(=O)O)cn4c3c2OCN4C)CC1,inactive,inactive,inactive,inactive,inactive,inactive,inactive,inactive,inactive,0.422%,-17.1%,-24%,18%,,,,,,,
CCn1cc(C(=O)O)c(=O)c2cc(F)c(N3CCNCC3)cc21,inactive,inactive,inactive,inactive,inactive,inactive,inactive,inactive,inactive,1.94%,2.4%,,-8.69%,inactive,,,2.43%,-7.83%,-12%,-21.7%
CCN(C)C(=O)Oc1cccc([C@H](C)N(C)C)c1,inactive,inactive,inactive,inactive,inactive,inactive,inactive,inactive,inactive,-13.1%,-25.1%,,-30%,inactive,20 µM (active),,,,,
CCC(C)(C)c1ccc(CC(C)CN2C[C@@H](C)O[C@@H](C)C2)cc1 (stereo not given in full),inactive,inactive,inactive,inactive,inactive,inactive,inactive,inactive,inactive,,,,,,,,,,,

# Source: PubChem BioAssay (NCATS)
